Data as given in PubChem BioAssay.
Unmarked numbers belong to inactive results. Calls of active or inactive are those of the source.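 Rule for the calls: active = thallium flux through the channel raised or lowered by more than 3 SD from vehicle-only wells, actives on both sides; inactive = the rest.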

What was measured:
Experiment in all cases: BK channel mutant inhibitors and activators – cell-based, U2OS BacMam, thallium flux, beta subunits, selectivity assay, profiling panel (AID 1259406);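 note: initial slope of Thallos dye fluorescence rise after thallium is added; log ratio against the mean of 0.3% DMSO vehicle wells on the same plate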
[1] = tested on: F380Y; settings: U2OS BacMam BK variants, at 30 µM
[2] = tested on: F380Y/beta1; settings: U2OS BacMam BK variants, at 30 µM
[3] = tested on: F380Y/beta2Delta; settings: U2OS BacMam BK variants, at 30 µM
[4] = tested on: F380Y/beta4; settings: U2OS BacMam BK variants, at 30 µM
[5] = molecular target: Calcium-activated potassium channel subunit alpha-1 (Homo sapiens) + Leucine-rich repeat-containing protein 26 (Homo sapiens) (UniProt Q12791+Q2I0M4); settings: U2OS BacMam BK variants, F380Y/Slo1WT/gamma1, at 30 µM
Sequence of Calcium-activated potassium channel subunit alpha-1 (Homo sapiens) + Leucine-rich repeat-containing protein 26 (Homo sapiens) (Q2I0M4 whole entry, looked up, one chain of several): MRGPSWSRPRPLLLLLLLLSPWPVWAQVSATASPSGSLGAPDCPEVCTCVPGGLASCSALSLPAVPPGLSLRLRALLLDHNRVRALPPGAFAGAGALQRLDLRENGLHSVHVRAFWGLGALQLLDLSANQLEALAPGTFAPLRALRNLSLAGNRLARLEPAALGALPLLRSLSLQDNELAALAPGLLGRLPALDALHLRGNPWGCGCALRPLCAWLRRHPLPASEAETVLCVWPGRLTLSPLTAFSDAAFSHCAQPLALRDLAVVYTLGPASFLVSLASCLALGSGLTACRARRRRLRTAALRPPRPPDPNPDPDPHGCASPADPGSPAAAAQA

[6] = tested on: R275C; settings: U2OS BacMam BK variants, at 30 µM
[7] = tested on: R275C/beta1; settings: U2OS BacMam BK variants, at 30 µM
[8] = tested on: R275C/beta2Delta; settings: U2OS BacMam BK variants, at 30 µM
[9] = tested on: R275C/beta4; settings: U2OS BacMam BK variants, at 30 µM
[10] = tested on: R275C/Slo1WT/beta2; settings: U2OS BacMam BK variants, at 30 µM

| SMILES | log fold change Tl+ flux [1] | log fold change Tl+ flux [2] | log fold change Tl+ flux [3] | log fold change Tl+ flux [4] | log fold change Tl+ flux [5] | log fold change Tl+ flux [6] | log fold change Tl+ flux [7] | log fold change Tl+ flux [8] | log fold change Tl+ flux [9] | log fold change Tl+ flux [10] |
| --- | --- | --- | --- | --- | --- | --- | --- | --- | --- | --- |
| Cc1ccc(C(=O)Cn2cc([N+](=O)[O-])nc2C)cc1 | -0.00237 | -0.0164 | 0.0463 | -0.00425 | -0.043 | 0.00593 | 0.0164 | -0.0174 | 0.0383 | 0.0674 |
| COC(=O)C=C1NCC(O)CNC1=O (stereo not given) | -0.00633 | -0.0361 | 0.00999 | -0.025 | -0.0336 | 0.0119 | -0.0456 | 0.0117 | -2.9e-05 | 0.0313 |
| ONC=Nc1nonc1-c1cccnc1 | 0.00986 | -0.0105 | -0.0403 | 0.000104 | -0.0369 | -0.0128 | 0.016 | -0.0342 | -0.00156 | 0.00719 |
| NC(C=Cc1cc(C(F)(F)F)cc(C(F)(F)F)c1)=NOC(=O)c1c(F)cccc1F | -0.0565 | 0.0127 | -0.0278 | -0.0864 | -0.0341 | -0.0159 | -0.0569 | -0.0168 | 0.0381 | 0.0436 |
| CCOC(=O)C(C)Oc1ccc(NS(=O)(=O)c2cc(OC)ccc2OC)cc1Cl (stereo not given) | -0.0459 | -0.0343 | -0.0957 | -0.104 (active) | -0.0848 | -0.0618 | 0.0118 | -0.0738 | -0.0156 | -0.0391 |
| N=c1c(C(N)=O)cc2c(=O)n3ccccc3nc2n1Cc1ccco1 | 0.0339 | -0.0185 | 0.0123 | -0.019 | -0.0157 | 0.0321 | -0.0587 | -0.00823 | -0.00879 | 0.0143 |
| O=C(CC(=O)NNC(=O)c1ccc(F)cc1)NNC(=O)c1ccc(F)cc1 | 0.0677 | -0.0109 | 0.0456 | -0.0066 | -0.0103 | -0.0271 | 0.0179 | 0.0309 | -0.00647 | -0.086 |
| O=C(c1ccc(-c2cccs2)s1)c1ccc(F)cc1F | -0.00876 | 0.022 | 0.0129 | 0.0546 | 0.0119 | -0.00813 | 0.00849 | 0.0495 | -0.00599 | 0.0293 |
| O=C(Cn1nnc(N2CCCC2)n1)NN=Cc1ccc(Cl)cc1 | -0.0338 | -0.0165 | -0.0415 | 0.0509 | -0.0411 | 0.0738 | 0.012 | -0.0395 | 0.0185 | -0.00152 |
| Cc1cc(NC(=S)N2CCCCCC2)ccc1Br | -0.0478 | 0.0387 | -0.0137 | -0.0575 | -0.0699 | 0.0117 | -0.00715 | -0.0104 | 0.081 (active) | -0.00913 |
| CCOC(=O)c1nn(-c2ccc(C(C)(C)C)cc2)c(=O)c(C#N)c1C | -0.364 (active) | -0.189 (active) | -0.281 (active) | -0.097 (active) | -0.15 (active) | -0.52 (active) | -0.383 (active) | -0.219 (active) | -0.26 (active) | -0.0278 |
| CCOC(=O)c1sc(SC)nc1N | -0.000489 | -0.00635 | 0.00305 | 0.00634 | -0.00935 | 0.0886 (active) | -0.00543 | -0.0273 | -0.000536 | 0.0235 |
| O=c1c(Cl)c(N2CCOCC2)cnn1-c1cnc2ccccc2n1 | -0.0015 | 0.00611 | 0.0635 | 0.0417 | 0.0667 | 0.00311 | -0.0364 | 0.032 | -0.0173 | 0.0145 |
| Cc1noc(C)c1C(=O)Sc1nccc(C(F)(F)F)n1 | -0.0193 | 0.00713 | -0.00114 | 0.0508 | -0.00072 | 0.00122 | 0.0433 | -0.013 | 0.0297 | -0.0512 |
| Cc1cc(NC(=O)Nc2nc(-c3ccc(C)c(Cl)c3)c(C)s2)c(C(F)(F)F)o1 | 0.0531 | 0.0378 | 0.0304 | -0.0149 | 0.0333 | 0.0173 | -0.0274 | 0.015 | 0.0593 | 0.0144 |
| O=C(O)CSCC(=O)Nc1ccc(-c2nc3ccccc3s2)cc1 | -0.0115 | 0.19 (active) | -0.0257 | -0.0352 | 0.126 (active) | 0.0193 | 0.0504 | 0.0724 | 0.0271 | -0.022 |
| CC(=O)CSc1nc(SCC(C)=O)c2cnc(N3CCCC3)nc2n1 | -0.0105 | -0.0297 | -0.00118 | -0.00484 | 0.0577 | -0.0104 | -0.000725 | -0.0224 | -0.00829 | 0.0731 |
| CN(C)C=NC(=O)c1sc(S(C)(=O)=O)c2c1CCC=C2 | 0.147 (active) | 0.036 | -0.00643 | 0.00437 | -0.0666 | 0.00156 | -0.0344 | 0.00771 | -0.00153 | 0.0518 |
| N#Cc1ccc(NCCc2ccccn2)c([N+](=O)[O-])c1 | 0.00452 | -0.0335 | -0.0123 | -0.0514 | -0.00295 | -0.00307 | -0.0352 | -0.049 | 0.0115 | 0.0168 |
| O=S(=O)(c1ccc(-c2cc(C(F)(F)F)on2)s1)N1CCc2c([nH]c3ccc(F)cc23)C1 | 0.0233 | 0.0471 | 0.0355 | 0.0473 | 0.0308 | 0.0283 | -0.0189 | 0.0168 | -0.00429 | 0.00527 |
| Cc1cc(Sc2nnc(N=CN(C)C)s2)c2ccccc2n1 | 0.0126 | 0.0257 | -0.0453 | -0.0187 | 0.011 | 0.0403 | 0.0231 | 0.0658 | 0.0604 | 0.0405 |
| COc1cc(CCC(C)NC(=O)c2ccc(C)cc2)ccc1OC(=O)c1ccc(C)cc1 (stereo not given) | -0.0917 | -0.0646 | -0.0421 | -0.23 (active) | -0.115 (active) | -0.0349 | -0.0935 | -0.0312 | -0.0233 | 0.00819 |
| O=c1[nH]c2ccc(Cl)cc2c2oc(-c3ccccc3)nc12 | -0.0228 | 0.00567 | -0.059 | -0.0224 | -0.0128 | 0.01 | 0.031 | 0.0322 | 0.0357 | -0.0021 |
| Cc1ccc(C(C)NC(=O)c2ccc(Cl)c(Cl)c2)c(C)c1 (stereo not given) | -0.0383 | -0.0447 | -0.0218 | -5.9e-05 | -0.119 (active) | -0.0401 | 0.0121 | -0.00757 | 0.00443 | -0.0265 |
| O=C(Nc1csc(Cc2c(Cl)cccc2Cl)n1)NN1CCOCC1 | 0.0786 | 0.0031 | 0.0515 | 0.11 (active) | -0.0174 | -0.0115 | 0.0073 | 0.0159 | 0.00549 | -0.0281 |
| COc1cc(C(F)(F)F)nc2ccc(C#CCOC(=O)Nc3cccc(Cl)c3)cc12 | -0.0208 | 0.0282 | -0.0312 | 0.0143 | -0.0274 | -0.0392 | -0.0781 | -0.0125 | -0.00958 | 0.0405 |
